Shown are actives, neighbours in structure and some others; about 4.1% of the full set was active somewhere.
hcDAF12 agonist: H. contortus DAF-12 activation, primary screen. HEK293 hcDAF-12 lit1-tk-luc reporter, luminescence; 0% DMSO, 100% Δ7-dafachronic acid. AID 652067. activation, % at 6.8 µM. hit rate 1.4% among 370,000;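 active = activation above the mean of all tested compounds plus 3 SD, cut at about 5.5% in these data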;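 also: 100% = response to 3 µM Δ7-dafachronic acid high control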
hgDAF-12 ag: hgDAF-12 agonism, primary luciferase screen; HEK293 GAL4-hgDAF12 UAS-luciferase reporter, agonist luminescence; normalized to butyrate control; activation, % at 6.8 µM; hit rate 1.8% among 370,000; AID 687014;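 active = activation above a cutoff set at the mean of all screened compounds plus 3 SD, cut at about 10% in these data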;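 also: 0% = DMSO wells and 100% = sodium butyrate wells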
DAX1 inh-1: inhibitors of DAX1 repression of SF-1 activated StAR promoter | hit rate 1.1% among 370,000 | HEK293T StAR-luciferase reporter, SF-1/DAX-1 repression relief | inhibition, % at 6.8 µM;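 active = inhibition above the mean over all tested compounds plus 3 SD, cut at about 3.6% in these data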;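 also: 0% = DAX-1 cells with DMSO and 100% = cells lacking DAX-1 with DMSO; higher inhibition means more luminescence from relief of DAX-1 repression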
ssDAF-12 act: activates DAF-12 receptor from parasite S. stercoralis; HEK293 ssDAF-12/GRIP1 lit1-tk-luc reporter, luminescence; % of 3 µM dafachronic acid response; activation, % at 6.8 µM; hit rate 1% among 370,000;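 active = activation above the mean over all tested compounds plus 3 SD, cut at about 0.9% in these data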;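 also: 0% = DMSO-only wells and 100% = 3 µM delta7-dafachronic acid wells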
DAX1 inh-2: inhibitors of human orphan nuclear receptor DAX1 (NR0B1); P51843; HEK293 Gal4-DAX1 luciferase reporter, luminescence; inhibition, % at 6.75 µM; hit rate 0.99% among 340,000;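 active = inhibition above the mean over all tested compounds plus 3 SD, cut at about 4.2% in these data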;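 also: 0% = DAX1-transfected cells with DMSO and 100% = empty-vector control cells with DMSO; inhibition shows as a rise in luminescence from relieved DAX1 repression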
Target sequence (P51843 207-470 limits assumed): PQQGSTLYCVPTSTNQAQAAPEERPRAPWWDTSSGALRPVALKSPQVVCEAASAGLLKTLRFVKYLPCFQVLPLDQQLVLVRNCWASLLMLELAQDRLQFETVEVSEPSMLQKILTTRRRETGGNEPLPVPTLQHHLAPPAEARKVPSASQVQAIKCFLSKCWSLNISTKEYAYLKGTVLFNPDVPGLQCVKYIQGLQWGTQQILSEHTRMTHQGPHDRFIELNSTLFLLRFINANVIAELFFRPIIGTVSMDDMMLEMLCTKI
LXR ag: LXR-beta agonism as hcDAF-12 counter-screen; shares compounds with hcDAF12 agonist; HEK293 Gal4-LXR tk-luc reporter, luminescence, 24 h; normalized: DMSO 0%, positive control 100%; activation, % at 6.8 µM; 3,400 tested, under 10 active; AID 743027;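 active = mean percent activation of the reporter above a cutoff set as the average over tested compounds plus their standard deviation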
hcDAF12 ag: hcDAF-12 agonism, confirmation assay. shares compounds with hcDAF12 agonist. HEK293 hcDAF-12 lit1-tk-luc reporter, luminescence; % of Δ7-dafachronic acid response. activation, % at 6.8 µM. hit rate 61% among 3,400;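 active = mean activation across triplicate tests above the threshold derived from the earlier primary screen, cut at about 5.5% in these data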;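 also: 0% = DMSO only wells and 100% = 3 µM Δ7-dafachronic acid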
hgDAF12 ag: hgDAF-12 agonism, confirmation assay. shares compounds with hgDAF-12 ag. HEK293 GAL4-hgDAF12 luciferase reporter, agonist mode; percent of butyrate response. activation, % at 6.8 µM. hit rate 80% among 3,300. AID 743050;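 active = mean activation over triplicate wells above the hit cutoff derived from the earlier primary screen, cut at about 11% in these data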;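 also: 0% = DMSO low control and 100% = 2 mM sodium butyrate high control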
LXR ag 2: LXR-beta agonism as DAF-12 counter-screen. 3,300 tested, under 10 active. shares compounds with hgDAF-12 ag. activation, % at 6.8 µM. HEK293 Gal4-LXR luciferase reporter, 24 h;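 active = mean activation of the triplicate above a set limit carried over from the primary screen, none filed active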
* marks the source's active call; other numbers are inactive results; / = not tested or not shown.

SMILES	hcDAF12 agonist	hgDAF-12 ag	DAX1 inh-1	ssDAF-12 act	DAX1 inh-2	LXR ag	hcDAF12 ag	others
O=C(CSc1ncnc2ccccc12)c1cccs1	15.8*	19.4*	1.3	2.4*	1.4	1.0	8.8*	hgDAF12 ag=16.6*;LXR ag 2=0.9
Cc1cccnc1Nc1nc(-c2ccc(F)cc2)cs1	10.1*	17.6*	2.8	1.9*	6.2*	1.2	8.2*	hgDAF12 ag=15.7*;LXR ag 2=0.8
CNS(=O)(=O)c1ccc(NC(=O)c2csc(C)c2)cc1	-1.6	-0.1	-1.2	-0.4	0.7	/	/
CCC(C)C(=O)OCC1(c2ccc(C)cc2OC(=O)C(C)C)CO1 (stereo unspecified)	-1.7	2.2	0.9	-1.2	1.4	/	/
CCn1c(Cc2cccs2)nnc1SCC(=O)c1ccc(Cl)cc1	-2.6	-1.2	0.6	-0.3	/	/	/
Cc1cccc(N/C=C/C(=O)c2ccc(Cl)cc2)c1	6.6*	13.8*	1.9	0.1	4.7*	1.5	6.9*	hgDAF12 ag=22.1*;LXR ag 2=1.0
COc1ccc(Nc2nc(-c3cccnc3)cs2)c(OC)c1	-0.6	6.6	1.6	-1.6	0.1	/	/
O=C(NCC(c1ccccc1)c1ccccc1)[C@H](Cc1c[nH]c2ccccc12)NC1(C(=O)NC2CCCCC2)CCCCCC1	0.3	-1.0	/	-2.1	/	/	/
COc1cc(C(=O)Nc2nc3ccccc3[nH]2)cc(OC)c1OC	0.2	4.6	1.2	-1.6	-0.7	/	/
CC(=O)Nc1ccc(NC(=O)CSc2nnc(NC(=O)c3ccccc3F)s2)cc1	7.1*	17.0*	3.2	-0.2	1.4	0.8	7.2*	hgDAF12 ag=12.5*;LXR ag 2=0.5
CC(=O)c1ccc(OC(C)c2nc3ccccc3s2)cc1 (stereo unspecified)	7.7*	4.6	0.3	1.0*	1.6	0.4	9.6*
CCC1(CC)NC(=O)N(CC(=O)OCC(=O)Nc2cc(C)ccc2C)C1=O	-2.4	-0.5	-0.7	-0.9	-0.8	/	/
Cc1cc(NS(=O)(=O)c2ccc(NC(=O)CSc3nnc(SCc4ccc(Cl)cc4)s3)cc2)nc(C)n1	-2.5	-1.7	-0.4	-2.0	/	/	/
NC(=O)c1c(NC(=O)c2ccco2)sc2c1CCC2	6.7*	13.9*	2.3	1.1*	1.5	0.9	8.9*	hgDAF12 ag=17.0*;LXR ag 2=0.7
Cc1ccnc(NC(=O)CNC(=O)c2cccs2)c1	-0.9	2.5	0.1	-0.9	3.9	/	/
Cc1cc(NC(=O)c2ccc(C(C)(C)C)cc2)no1	7.2*	14.5*	2.9	0.1	2.2	1.8	5.6*	hgDAF12 ag=21.3*;LXR ag 2=1.2
COC(=O)[C@]12C[C@H](CC(=O)NCCCN3CCCC3=O)C(=O)N(Cc3ccc(Cl)cc3Cl)C1=C[C@H](C1CCCC1)O[C@@H]2C	-1.4	-2.8	-1.1	-1.6	/	/	/
Cn1c(=O)c2cc(S(=O)(=O)N3CCN(CCO)CC3)ccc2n(C)c1=O	-0.1	3.8	1.4	-1.1	/	/	/
CCCCCCCCN1C(=O)[C@@H](CC(=O)NCc2ccccc2)C[C@@]2(C(=O)OC)C1=C[C@H](C(C)C)O[C@@H]2C1CC1	-3.0	2.1	0.0	-1.3	/	/	/
CC(=O)Nc1ccc2nc(NC(=O)c3cccs3)sc2c1	6.7*	21.0*	4.2*	1.8*	3.0	1.2	9.2*	hgDAF12 ag=12.8*;LXR ag 2=0.8
Cc1ccc(C)c(NC(=O)c2cc3ccccn3n2)c1	7.8*	20.7*	3.6*	0.2	0.6	1.0	2.8	hgDAF12 ag=18.2*;LXR ag 2=0.8
Cc1csc2ncc(C(=O)NCCc3ccccc3)c(=O)n12	8.7*	14.0*	2.5	1.9*	2.3	0.4	6.3*	hgDAF12 ag=8.6;LXR ag 2=0.3

Screening data as filed in PubChem BioAssay.
